Source: PubChem BioAssay (National Center for Advancing Translational Sciences (NCATS))
Shown are actives, neighbours in structure and some others; about 3.1% of the full set was active somewhere.
Tau fluor cs = counter-screen for tau fibril formation inhibitors; tau K18 P301L Alexa594 fluorescence, heparin fibrillization; Potency, µM (doses to about 57.7 µM), for the others: at the top dose activity change, negative = decrease; hit rate 0.93% among 280,000; AID 1463; also: nearly all actives have a fitted effect of over 55% in size
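Human K18 P301L tau (15 uM unlabeled plus 0.24 uM Alexa 594-labeled, final) in 100 mM sodium acetate pH 7 was mixed with compound and 20 uM heparin and incubated 6 hr at 37 C.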
TexasRed fluor = alters Texas Red total fluorescence, flagging assay interference; hit rate 0.29% among 280,000; Potency, µM (top dose mostly 106 µM), for the others: at the highest dose fluorescence change, negative = quenching; TRb/SRC2 Texas Red total fluorescence interference; active = well fitted curve in either direction with a large enough effect; inconclusive = small, poorly fitted or top-dose-only effect
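Human TRb ligand-binding domain at 0.6 uM with 20 nM Texas Red SRC2 peptide in Tris buffer containing 1 uM T3 and 5% DMSO, incubated with compound 5 h at ambient temperature. Total fluorescence (555/632 nm) calculated as parallel + 2 × perpendicular.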
Tau ThT inhib = tau fibrillization inhibition (ThT binding); P10636; recombinant tau K18 P301L (four-repeat tau fragment), heparin-induced fibrillization, ThT fluorescence; Potency, µM (series often up to 57.4 µM), inactives show top-dose activity, negative = inhibition, actives largely listed as inhibitors; hit rate 2.1% among 270,000; AID 1460; also: nearly all actives have a fitted effect of over 55% in size
Target sequence (P10636 561-689 P618L limits assumed): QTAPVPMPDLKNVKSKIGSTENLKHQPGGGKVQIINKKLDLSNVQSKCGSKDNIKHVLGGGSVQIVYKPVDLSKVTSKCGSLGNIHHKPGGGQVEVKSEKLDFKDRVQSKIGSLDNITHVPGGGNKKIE
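Heparin-induced (20 uM) aggregation of recombinant human K18 P301L tau, 15 uM unlabeled with 0.24 uM labeled, pH 7 acetate buffer, 6 hr at 37 C with compound. Fibrils quantified by 30 uM ThT fluorescence after 1 hr ambient incubation.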
Tau FP inhib = inhibitors of human tau fibril formation; AID 1468; K18 P301L tau heparin fibrillization, Alexa594 FP, 6 h; Potency, µM (highest dose often 57.7 µM), without a hit: top-dose activity, negative = inhibition, hits mostly inhibitors; P10636; hit rate 0.39% among 280,000; also: nearly all actives have a fitted effect of over 55% in size
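K18 P301L tau (15 uM unlabeled/0.24 uM Alexa 594-labeled, final) + compound + heparin 20 uM final; 100 mM NaOAc pH 7; 6 hr 37 C; ThT 30 uM final added, 1 hr RT; FP ex 555/em 632 nm.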
GoLoco inh red = inhibitors of human Gai1-RGS12 GoLoco interaction (red fluorophore). P63096. Gai1:RGS12 GoLoco peptide FP, rhodamine, 10 min. Potency, µM (doses to about 61.6 µM), inactives show top-dose activity, negative = inhibition, usual class: inhibitors. hit rate 0.44% among 230,000. AID 880; active = well fitted inhibition curve with a large enough effect, not every such curve was filed as active; inactive = no such curve, though single readings can be large or run the other way; also: nearly all actives have a fitted effect of over 30% in size
TRb-SRC2 inh = TRbeta-SRC2 interaction inhibition | hit rate 0.065% among 280,000 | TRbeta-SRC2 peptide binding, fluorescence polarization; receptor liganded with 1 µM T3 | AID 1469 | Potency, µM (titrated, usually from 106 µM), inactives show at the top dose activity change, negative = inhibition, actives largely listed as inhibitors;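 also: plate controls were bound peptide for no effect and peptide without receptor for full effect; nearly all actives have a fitted effect of over 50% in size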
Target sequence (P10828 whole entry, looked up): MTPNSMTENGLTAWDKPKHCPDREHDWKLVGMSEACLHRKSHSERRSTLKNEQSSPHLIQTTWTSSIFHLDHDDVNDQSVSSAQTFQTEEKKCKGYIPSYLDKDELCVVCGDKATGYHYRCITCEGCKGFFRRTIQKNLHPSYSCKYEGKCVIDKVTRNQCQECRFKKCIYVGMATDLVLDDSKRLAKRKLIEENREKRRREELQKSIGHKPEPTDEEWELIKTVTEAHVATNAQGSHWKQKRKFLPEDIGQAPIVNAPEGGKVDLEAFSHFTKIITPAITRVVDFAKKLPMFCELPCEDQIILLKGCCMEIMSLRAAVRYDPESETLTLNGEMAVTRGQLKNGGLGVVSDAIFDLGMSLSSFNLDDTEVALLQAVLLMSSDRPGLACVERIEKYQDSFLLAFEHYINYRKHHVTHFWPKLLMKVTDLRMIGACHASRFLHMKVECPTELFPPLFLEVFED
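Compounds were added to 0.6 uM TRb ligand-binding domain and 20 nM Texas Red-labeled SRC2 peptide in Tris buffer containing 1 uM T3, incubated 5 hr at ambient temperature, then read by fluorescence polarization.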
Numbers without * were called inactive; ? = inconclusive; / = not tested or not shown; [ ] = dose if it differs, or a comment. Unless noted, calls follow the shape of the dose curve; as a rule, active = well fitted curve in the direction sought with a large enough effect; inconclusive = small, poorly fitted or top-dose-only effect, or another doubt; inactive = no such curve, though single readings can be large; an effect the other way counts as inactive or inconclusive. Unless noted, % is scaled to controls: 0 for no effect and ±100 for the full control effect; potency is read from the fitted curve at half-maximal effect.

SMILES	Tau fluor cs	TexasRed fluor	Tau ThT inhib	Tau FP inhib	GoLoco inh red	TRb-SRC2 inh
Cc1ccc(NCc2n[nH]c(=S)n2-c2ccccc2)c(C)c1	0.3%	1.5%	2.8%	4.9%	-8.7%	-7.8%
O=C(NNC(=S)NC(=O)c1sc2ccccc2c1Cl)c1ccc(Cl)cc1	-22.8%	5.6%	14.1µM*	3.5%	-4.8%	-4.3%
CC1CCCCC1NC(=O)Cn1nc(-c2ccccc2)ccc1=O (centres undefined)	-1.9%	-0.8%	-7.9%	-10.1%	-5.3%	-0.8%
O=C(CCC(=O)OCC(=O)c1ccc(F)cc1)NC1CCCCC1	-13.2%	-6.0%	-11.8%	1.6%	7.9%	-5.5%
O=c1c2c3c(sc2nc(NCCOCCO)n1Cc1ccco1)CCCCC3	-27.4%	-0.9%	/	10.6%	7.0%	4.2%
N#Cc1nc(-c2cccs2)oc1NCc1ccccc1	?	-7.0%	-17.1%	12.0%	0.2%	-0.2%
CC(C)c1ccc(NS(=O)(=O)c2ccc3[nH]cc(C(=O)N4CCC(C(N)=O)CC4)c(=O)c3c2)cc1	-12.9%	0.3%	-9.8%	-7.1%	3.7%	0.8%
Cc1ccc(S(=O)(=O)Nc2nc(C)c(NC(=O)Nc3ccc(Cl)cc3Cl)s2)cc1	14.1µM*[quencher]	-2.7%	22.4µM*	1.2%	3.7%	-2.7%
Oc1c(Cl)cc(Cl)cc1C=Nc1ccccc1N1CCCC1	?	-3.6%	22.4µM*	-12.7%	7.8%	6.0%
Cc1nc2ccccc2c(=O)n1-c1ccc(NC(=O)c2cccc([N+](=O)[O-])c2)cc1	-9.0%	-0.9%	-4.8%	?	/	-10.2%
Cc1ccc(Nc2nc(-c3ccncc3)cs2)cc1	-27.8%	-0.8%	?	-1.1%	10.2%	2.5%
Oc1cccc(Nc2nc(O)c(/C=C3\C=Nc4ccccc43)s2)c1	11.2µM*[quencher]	-11.6%	3.98µM*	13.2%	111.4%	3.1%
CC(=O)C1=C(O)C(=O)N(CCCN2CCOCC2)C1c1ccccc1[N+](=O)[O-] (centres undefined)	?	0.8%	25.1µM*	?	-14.3%	-3.1%
COc1ccc(Nc2nc(N)c([N+](=O)[O-])c(NCc3ccccc3)n2)cc1	14.1µM*[quencher]	-0.1%	?	-3.9%	34.5%	3.0%
CC(C)(C)OC(=O)N1CCC(c2c(C(=O)NCCN3CCOCC3)cnn2-c2cccc(F)c2)CC1	-10.9%	-23.9%	-7.0%	-6.1%	/	12.2%
CNC(=O)c1c(N)sc2c1CCCCC2	-29.1%	-1.7%	17.8µM*	?	17.4%	-2.7%
COc1cccc(NC(=O)/C=C/c2ccc([N+](=O)[O-])cc2)c1	-45.2%	-1.4%	/	2.9%	-4.2%	4.0%
CCN(CC)c1ccc(N)cc1S(=O)(=O)Nc1ccccc1OC	-22.7%	-0.4%	25.1µM*	?	-26.7%	-6.2%
Cn1nnnc1SCCCNCc1cccc(OCc2ccc(F)cc2)c1	-15.1%	0.891µM*[quencher]	-4.9%	-5.3%	/	-26.2%
CSCCC(NS(=O)(=O)c1ccc(Cl)cc1)C(=O)OCC(=O)NC12CC3CC(CC(C3)C1)C2 (centres undefined)	-11.8%	-0.2%	-9.9%	4.6%	-13.8%	9.3%
Cc1ccccc1OCC(=O)Nc1ccc2nc(SCCOc3ccccc3)sc2c1	-24.3%	10.9%	?	-12.8%	/	3.7%
CCc1cccc(C)c1NC(=O)CN1C(=O)c2cccc3cccc1c23	7.8%	0.1%	9.6%	2.0%	/	5.6%
O=[N+]([O-])c1cccc(-c2cn3nc(-c4ccccc4)c(-c4ccccc4)nc3n2)c1	-24.2%	-3.8%	11.9%	7.7%	10.5%	-0.1%
CC(=O)NC(=S)Nc1ccc(NC(=S)NC(=O)/C=C/c2ccco2)cc1	?	?	/	-2.5%	11.1%	7.5%
Cc1ccccc1OCCSc1nc2ccc(NC(=O)c3cccc(F)c3)cc2s1	?	10.9%	?	14.1µM*	/	3.6%
SMILES	Tau fluor cs	TexasRed fluor	Tau ThT inhib	Tau FP inhib	GoLoco inh red	TRb-SRC2 inh
COCCn1ccc2c(OCC(=O)NCc3ccc(F)cc3)cccc2c1=O	-6.1%	-1.2%	-7.1%	-5.7%	/	-0.9%
COc1ccc(/C=C/C=C2\N=C(SC)SC2=O)cc1	-28.7%	-3.8%[53 µM]	3.98µM*	?	-4.5%	-0.3%[53 µM]
O=C1CSC(=S)N1Cc1cccnc1	-6.3%	?	31.6µM*	-10.8%	281.1%	?
COc1cccc(N/N=C/c2cccc(Br)c2O)c1	17.8µM*[quencher]	-1.6%	17.8µM*	0.1%	2.9%	-1.3%
Cc1ccc(C)c(NC(=O)C(c2ccccc2)N2Cc3ccccc3C2=O)c1 (centres undefined)	-1.3%	100µM*[quencher]	-8.2%	3.4%	/	-29.0%
Oc1ccc(-c2nc(-c3ccccc3)c(-c3ccc(Br)cc3)[nH]2)cc1	8.91µM*[quencher]	-4.2%	28.2µM*	?	/	6.5%
Cc1cccc(NC(=O)c2c(Br)sc3c2CCCC3)c1	-9.4%	?	-7.1%	?	/	-0.9%
CCOc1cc(CNc2ccc3cn[nH]c3c2)ccc1OC	?	-2.6%	?	3.7%	-0.2%	3.2%
O=C(O)COc1ccc(/C=C/c2ccc3cccc([N+](=O)[O-])c3n2)cc1	-16.3%	-14.3%	7.94µM*	9.8%	4.5%	1.2%
CC(C)(CO)CNC(=O)CC1C(=O)NCCN1CC(c1ccccc1)c1ccccc1 (centres undefined)	-11.7%	3.9%	-15.5%	1.6%	-30.9%	-3.2%
O=C(O)C1C2CCC(C2)C1C(=O)NCCC1=CCCCC1 (centres undefined)	2.5%	0.2%	-1.8%	-7.7%	3.0%	-6.3%
COc1ccc(C(=O)NC(=S)Nc2cc3oc4ccccc4c3cc2OC)cc1	-10.7%	0.7%[53 µM]	-14.7%	-0.9%	7.6%	0.1%[53 µM]
CC1CCN(c2ccc(C(=O)Nc3ccc4c(c3)OCO4)cc2[N+](=O)[O-])CC1	?	0.5%	3.98µM*	11.0%	-4.7%	8.9%
O=C(NCC(c1cccnc1)N1CCN(Cc2ccccc2)CC1)C(=O)Nc1cccc(F)c1 (centres undefined)	-25.5%	0.251µM*[quencher]	?	-6.3%	/	-13.5%
Cc1ccc(CCNC(=O)C23CN(Cc4ccccc4)CC2C(c2cccc([N+](=O)[O-])c2)=NO3)cc1 (centres undefined)	-19.6%	2.1%	-4.4%	8.6%	-14.2%	-16.3%
O=c1c(O)c(-c2ccc(O)c(O)c2)oc2ccccc12	?	-9.4%	14.1µM*	10.4%	3.8%	-3.4%
O=C(NCc1ccc(F)cc1)c1ccc(CS(=O)(=O)c2ccc(Br)cc2)o1	-5.4%	-0.9%	6.6%	4.0%	2.1%	3.3%
Cc1ccc(C(=O)O)cc1N=Cc1cc(Br)cc(Br)c1O	-9.6%	-2.9%	14.1µM*	-20.9%	23.2%	-3.0%
CC1(C)N([O-])c2cc([N+](=O)[O-])ccc2[N+]1=O	?	-4.5%	2µM*	8.91µM*	-8.9%	-2.2%
CN(Cc1ccccc1)CC(O)COc1ccc(CNCc2ccc(Cl)s2)cc1 (centres undefined)	-16.5%	0.7%	-15.5%	-5.0%	-3.8%	2.0%
